The results in this text go back to PubChem BioAssay (NCI).

The panel holds about 83,000 compounds, 20% with a hit somewhere; the sample as a whole holds those more often.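 Percent growth is the endpoint: 0 to 100 indicates growth inhibition (40 means 60% inhibition), 0 means no net growth, and negative values indicate cell death.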 A number with no mark means an inactive call. The source made the active and inactive calls. The calls were made as follows: active = growth percent below 10; inactive = the rest.

The test system of the assay is MDA-MB-468 breast. The assay can be described thus: NCI-60 one-dose screen, 48 h (100 = growth as untreated, 0 = no growth, -100 = all killed). To be noted: 10 µM unless noted.
Regarding `O=[N+]([O-])c1cccc(-c2nc3sccn3c2-c2ccnc(NCCCNS(=O)(=O)c3ccc(Br)cc3)n2)c1`, the growth was 29.2%.

Take `Oc1c(CN2CCOCC2)cc(COCc2ccccc2)c2cccnc12`: the growth was 12.1%.

`O=C(NO)c1ccc(CNc2cccc3nc(C4CC4)n(-c4ccccc4)c(=O)c23)cc1`: the growth was 22.3%.

As to `c1cnc2c(-c3nc4ccc5[nH]ncc5c4c4c3CCCC4)c[nH]c2c1`, the growth was 10.9%. Turning to `O=C(O)c1ccc2c3c(ncnc13)-c1ccccc1C2=O`, the growth is 95.7%. With `O=C1[C@@H]2Cc3c([nH]c4ccccc34)[C@H](c3c(Cl)cccc3Cl)N2C(=O)CN1C1CCN(CC2CCCCC2)CC1`, the growth is 47.8%. As to `Fc1ccc(Nc2nc(NCCNc3ccnc4cc(Cl)ccc34)nc(N3CCOCC3)n2)cc1`, the growth is 16.7%. For `CN1CCN(CCC=C2c3ccccc3Sc3ccc(S(=O)(=O)N(C)C)cc32)CC1` the value was 21.1%. In the case of `C=CCn1ccc(=O)nc1SC`, the growth was 115%. Turning to `CN(CCCN(C)CCC1CCCCC1)CCC1CCCCC1`, the growth was -76.1% (active).

In the case of `C=CCNc1ccccc1`, the growth was 108%. In the case of `NC(=O)NCC1CCCCC1` it was 98%; in that of `CN(C)c1nc2c(N)ncnc2n1C1OC(CO)C(O)C1O` (stereo not given), 102%. For `COc1cc2cc(Oc3ccc(NC(=O)Nc4cccc(C(F)(F)F)c4)cc3)c(C)nc2cc1OCCN(C)C` the value was 79.6%. As to `O=c1c2cccc3c(N4CCOCC4)ccc(c32)c2nc3ccccc3n12`, the growth is -63.5% (active). On to `c1ccc2cc(-c3n(Cc4ccc5ccccc5n4)c4ccccc4[n+]3Cc3ccc4ccccc4n3)ccc2c1`, for which the growth is -36% (active). As to `O=[N+]([O-])c1ccc(N/N=C/c2c(O)ccc3ccccc23)nc1`, the growth was 36.9%.

Take `COc1cc(NC2=C(Cl)C(=O)c3nc(C)ccc3C2=O)cc(OC)c1`: the growth was -78.5% (active). In the case of `Fc1ccc(-c2ccnc3nc(-c4ccncc4)nn23)cc1`, the growth is 111%. For `O=C(NC1CCCCC1)OCc1c(COC(=O)NC2CCCCC2)c(-c2ccc(Cl)c(Cl)c2)n2c1CCC2`, the growth was -61.7% (active). In the case of `CCOC(=O)c1[nH]c(-c2ccc(Cl)cc2)cc1-c1cccnc1` it was -1.1% (active); in that of `CCOc1ccccc1C(=O)/C=C/c1cc2ccccc2[nH]c1=O`, -20.2% (active). Regarding `CCOc1cc2ncc(C#N)c(Nc3ccc(F)c(Cl)c3)c2cc1NC(=O)CC1CCSS1` (stereo not given), the growth is -74.2% (active). For the compound `O=C(/C=C\c1ccnc2ccccc12)c1ccc([N+](=O)[O-])cc1`, the growth is 57.5%. `Cn1c(=O)c2[nH]c(C(O)c3ccc(Cl)cc3)nc2n(C)c1=O` (stereo not given): the growth is 96.7%. For `COc1c(O)cc2c(c1CC=C(C)C)OC(=O)c1c(cc(O)c(CC=C(C)C)c1O)O2` the value was 27.9%; for `COc1cc2nc(-c3ccc(C(F)(F)F)cc3)cc(OCCN3CCC(O)CC3)c2cc1OC`, 81.1%; for `O=C(NCc1ccc(Cn2c(=O)sn(-c3ccccc3)c2=O)cc1)OCc1ccc2cccc(O)c2n1`, -73.3% (active).

Take `CC(=O)C1=C(O)C=C2Oc3c(C(=O)/C=C/c4cc(Cl)cc(Cl)c4)c(O)c(C)c(O)c3[C@]2(C)C1=O`: the growth was -41.7% (active). Turning to `COc1cccc(CCN2C(=O)CCC3=C2CCC3=O)c1`, the growth is 103%. Consider `Cn1cc(-c2cc(N)n3nc(-c4cn(C)c5ccc(Br)cc45)cc3n2)c2cc(Br)ccc21`, for which the growth was 97.9%. With `CCOC(=O)C1=C(C)N=C2Sc3cccc(OC)c3N2[C@H]1c1ccccn1`, the growth was 108%. Turning to `COc1cc(CCn2nnc3c(Nc4ccc(N5CCOCC5)cc4)ncnc32)cc(OC)c1`, the growth was 80.6%. In the case of `O=C1CCc2c(sc3[nH]c(=S)n(Cc4ccc(Cl)cc4)c(=O)c23)C1` it was -18.7% (active).

`O=[N+]([O-])c1cccc(SSc2cccc([N+](=O)[O-])c2)c1`: the growth was 109%. Turning to `CCCCOC(=O)c1ccc(NC(=O)CCl)cc1`, the growth was 50%. For `Oc1c(CN2CCC(N3CCOCC3)CC2)cc(Cc2cc(CN3CCC(N4CCOCC4)CC3)c(O)c3ncccc23)c2cccnc12`, the growth was 9.12% (active). For the compound `Cc1ccc(-c2csc(NC(=O)c3ccccc3CN3C(=O)c4ccccc4C3=O)n2)cc1`, the growth is 92.1%. As for `O=C1c2ccc3c4ccc5c6c(ccc(c7ccc(c2c37)C(=O)N1CCC[P+](c1ccccc1)(c1ccccc1)c1ccccc1)c64)C(=O)N(CCC[P+](c1ccccc1)(c1ccccc1)c1ccccc1)C5=O`, the growth is -2.38% (active). As for `COc1ccc2cc(C(C)C(=O)Nc3ccc(S(=O)(=O)Nc4cc(C)on4)cc3)ccc2c1` (stereo not given), the growth is 114%.
